Laboratory results reported in ChEMBL document CHEMBL1961873, “Compounds: GSK PKIS; Assays: Nanosyn kinase panel” (2012).

Assays:
[1] = target: T1, Serine/threonine-protein kinase TBK1 (Homo sapiens) (UniProt Q9UHD2); settings: at 1 µM;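 note: values are mean inhibition of TBK1, screened as part of the GSK published kinase inhibitor set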
T1 sequence (whole entry): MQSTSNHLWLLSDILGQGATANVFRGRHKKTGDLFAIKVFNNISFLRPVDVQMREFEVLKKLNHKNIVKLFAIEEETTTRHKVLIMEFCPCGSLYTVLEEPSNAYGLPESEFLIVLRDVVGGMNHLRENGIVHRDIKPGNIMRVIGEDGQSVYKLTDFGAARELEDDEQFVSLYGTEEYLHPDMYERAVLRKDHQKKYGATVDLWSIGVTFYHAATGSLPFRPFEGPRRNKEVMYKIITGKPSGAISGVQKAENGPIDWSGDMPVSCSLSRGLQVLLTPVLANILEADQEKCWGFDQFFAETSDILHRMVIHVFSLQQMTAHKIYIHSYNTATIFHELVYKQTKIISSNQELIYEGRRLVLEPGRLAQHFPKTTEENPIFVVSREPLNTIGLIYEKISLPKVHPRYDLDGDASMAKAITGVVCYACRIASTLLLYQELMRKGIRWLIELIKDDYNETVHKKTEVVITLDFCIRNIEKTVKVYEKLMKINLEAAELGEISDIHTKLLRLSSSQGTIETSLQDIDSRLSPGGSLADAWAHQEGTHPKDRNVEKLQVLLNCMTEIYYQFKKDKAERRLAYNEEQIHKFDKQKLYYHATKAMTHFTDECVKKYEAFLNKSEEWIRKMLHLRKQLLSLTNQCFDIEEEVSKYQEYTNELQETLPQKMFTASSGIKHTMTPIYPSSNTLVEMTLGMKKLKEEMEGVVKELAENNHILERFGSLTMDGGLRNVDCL

[2] = target: T2, Testis-specific serine/threonine-protein kinase 1 (Homo sapiens) (UniProt Q9BXA7); settings: at 0.1 µM
T2 sequence (whole entry): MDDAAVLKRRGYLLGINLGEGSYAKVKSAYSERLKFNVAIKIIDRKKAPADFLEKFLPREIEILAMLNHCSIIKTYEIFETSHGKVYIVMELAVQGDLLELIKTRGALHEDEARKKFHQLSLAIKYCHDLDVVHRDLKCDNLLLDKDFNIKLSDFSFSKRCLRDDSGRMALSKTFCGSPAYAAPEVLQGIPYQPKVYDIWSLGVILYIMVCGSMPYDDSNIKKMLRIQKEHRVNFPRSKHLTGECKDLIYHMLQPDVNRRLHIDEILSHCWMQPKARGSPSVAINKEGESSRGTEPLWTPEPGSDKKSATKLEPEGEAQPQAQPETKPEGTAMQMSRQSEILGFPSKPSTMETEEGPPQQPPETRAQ

[3] = target: T2, Testis-specific serine/threonine-protein kinase 1 (Homo sapiens); settings: at 1 µM
[4] = target: T3, Testis-specific serine/threonine-protein kinase 2 (Homo sapiens) (UniProt Q96PF2); settings: at 0.1 µM
T3 sequence (whole entry): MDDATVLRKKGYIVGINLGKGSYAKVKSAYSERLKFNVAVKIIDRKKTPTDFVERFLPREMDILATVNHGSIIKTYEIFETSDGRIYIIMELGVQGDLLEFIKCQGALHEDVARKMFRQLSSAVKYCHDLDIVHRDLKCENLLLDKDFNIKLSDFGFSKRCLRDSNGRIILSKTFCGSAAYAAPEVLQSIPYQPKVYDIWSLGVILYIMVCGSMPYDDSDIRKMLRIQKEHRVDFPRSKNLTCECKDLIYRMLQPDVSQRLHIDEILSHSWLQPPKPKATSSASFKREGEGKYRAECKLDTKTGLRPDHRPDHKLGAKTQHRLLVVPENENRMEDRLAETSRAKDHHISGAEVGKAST

[5] = target: T3, Testis-specific serine/threonine-protein kinase 2 (Homo sapiens); settings: at 1 µM
[6] = target: Casein kinase I isoform alpha (Homo sapiens) (UniProt P48729); settings: at 0.1 µM
Sequence of Casein kinase I isoform alpha (Homo sapiens) (P48729 2-337 limits assumed): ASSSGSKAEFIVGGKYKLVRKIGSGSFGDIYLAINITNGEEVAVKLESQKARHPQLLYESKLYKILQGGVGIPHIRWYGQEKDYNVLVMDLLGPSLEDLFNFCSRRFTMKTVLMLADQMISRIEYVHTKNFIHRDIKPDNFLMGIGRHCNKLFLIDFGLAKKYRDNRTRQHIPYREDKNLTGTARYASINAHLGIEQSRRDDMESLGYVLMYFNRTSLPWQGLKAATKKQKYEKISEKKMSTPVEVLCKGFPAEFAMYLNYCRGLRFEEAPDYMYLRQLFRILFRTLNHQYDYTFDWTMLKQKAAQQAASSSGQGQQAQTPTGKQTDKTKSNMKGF

[7] = target: Casein kinase I isoform alpha (Homo sapiens) (UniProt P48729); settings: at 1 µM
[8] = target: Casein kinase I isoform gamma-1 (Homo sapiens) (UniProt Q9HCP0); settings: at 0.1 µM
Sequence of Casein kinase I isoform gamma-1 (Homo sapiens) (Q9HCP0 whole entry, looked up, canonical isoform): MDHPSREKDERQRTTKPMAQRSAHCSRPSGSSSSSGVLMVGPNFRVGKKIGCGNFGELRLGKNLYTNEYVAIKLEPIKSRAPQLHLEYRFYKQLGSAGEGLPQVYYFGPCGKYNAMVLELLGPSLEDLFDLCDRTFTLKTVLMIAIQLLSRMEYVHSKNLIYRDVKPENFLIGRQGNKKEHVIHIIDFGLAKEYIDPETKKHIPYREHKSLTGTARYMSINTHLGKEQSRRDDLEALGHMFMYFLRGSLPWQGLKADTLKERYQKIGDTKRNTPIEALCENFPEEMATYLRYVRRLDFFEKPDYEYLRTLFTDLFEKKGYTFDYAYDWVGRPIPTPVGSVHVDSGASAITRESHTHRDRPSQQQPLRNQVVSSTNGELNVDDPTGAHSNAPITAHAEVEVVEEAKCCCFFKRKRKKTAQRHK

[9] = target: Casein kinase I isoform gamma-1 (Homo sapiens) (UniProt Q9HCP0); settings: at 1 µM
[10] = target: Casein kinase I isoform gamma-2 (Homo sapiens) (UniProt P78368); settings: at 0.1 µM
Sequence of Casein kinase I isoform gamma-2 (Homo sapiens) (P78368 whole entry, looked up, canonical isoform): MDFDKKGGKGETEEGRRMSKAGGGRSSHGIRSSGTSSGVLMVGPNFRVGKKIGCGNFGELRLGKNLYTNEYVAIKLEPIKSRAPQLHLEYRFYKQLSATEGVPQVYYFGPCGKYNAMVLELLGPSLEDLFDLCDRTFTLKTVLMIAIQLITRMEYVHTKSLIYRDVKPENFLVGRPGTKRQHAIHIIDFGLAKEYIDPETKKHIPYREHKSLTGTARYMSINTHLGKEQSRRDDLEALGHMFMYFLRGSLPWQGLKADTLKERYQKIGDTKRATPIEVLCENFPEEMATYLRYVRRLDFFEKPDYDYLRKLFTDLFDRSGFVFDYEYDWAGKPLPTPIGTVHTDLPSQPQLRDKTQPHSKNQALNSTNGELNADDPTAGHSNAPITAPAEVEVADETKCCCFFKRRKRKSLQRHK

[11] = target: Casein kinase I isoform gamma-2 (Homo sapiens) (UniProt P78368); settings: at 1 µM
[12] = target: Casein kinase I isoform gamma-3 (Homo sapiens) (UniProt Q9Y6M4); settings: at 0.1 µM
Sequence of Casein kinase I isoform gamma-3 (Homo sapiens) (Q9Y6M4 whole entry, looked up, canonical isoform): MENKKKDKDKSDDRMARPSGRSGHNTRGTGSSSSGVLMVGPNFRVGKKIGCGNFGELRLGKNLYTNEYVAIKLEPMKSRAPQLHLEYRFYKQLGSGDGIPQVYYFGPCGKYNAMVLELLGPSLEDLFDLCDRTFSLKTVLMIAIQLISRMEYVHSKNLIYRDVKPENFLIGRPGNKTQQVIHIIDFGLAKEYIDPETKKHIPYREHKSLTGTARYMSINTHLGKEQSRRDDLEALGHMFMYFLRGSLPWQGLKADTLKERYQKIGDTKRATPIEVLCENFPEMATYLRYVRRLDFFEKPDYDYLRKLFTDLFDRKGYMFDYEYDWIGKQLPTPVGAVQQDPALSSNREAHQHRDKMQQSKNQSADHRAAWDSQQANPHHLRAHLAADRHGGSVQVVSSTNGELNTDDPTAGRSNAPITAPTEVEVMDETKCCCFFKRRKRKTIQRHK

[13] = target: Casein kinase I isoform gamma-3 (Homo sapiens) (UniProt Q9Y6M4); settings: at 1 µM
[14] = target: Cyclin-dependent kinase 1 (Homo sapiens) (UniProt P06493); settings: at 0.1 µM
Sequence of Cyclin-dependent kinase 1 (Homo sapiens) (P06493 whole entry, looked up): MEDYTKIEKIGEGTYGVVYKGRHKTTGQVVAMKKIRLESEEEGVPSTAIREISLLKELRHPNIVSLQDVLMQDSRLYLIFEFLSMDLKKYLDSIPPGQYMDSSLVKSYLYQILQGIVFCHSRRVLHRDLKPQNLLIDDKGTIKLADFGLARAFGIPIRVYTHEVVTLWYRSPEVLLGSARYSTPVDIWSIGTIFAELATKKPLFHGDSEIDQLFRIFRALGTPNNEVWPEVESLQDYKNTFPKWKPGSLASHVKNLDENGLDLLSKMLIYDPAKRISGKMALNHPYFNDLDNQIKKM

[15] = target: Cyclin-dependent kinase 1 (Homo sapiens) (UniProt P06493); settings: at 1 µM
[16] = target: Cyclin-dependent kinase 2 (Homo sapiens) (UniProt P24941); settings: at 0.1 µM
[17] = target: Cyclin-dependent kinase 2 (Homo sapiens) (UniProt P24941); settings: at 1 µM
[18] = target: Cyclin-dependent kinase 2 (Homo sapiens) (UniProt P24941); settings: at 0.1 µM; remark: listed apart in the source
[19] = target: Cyclin-dependent kinase 2 (Homo sapiens) (UniProt P24941); settings: at 1 µM; remark: listed apart in the source
[20] = target: CDK3/Cyclin E (Homo sapiens) (UniProt P24864+Q00526); settings: at 0.1 µM;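 note: reported percentages are mean inhibition values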
Sequence of CDK3/Cyclin E (Homo sapiens) (P24864 whole entry, looked up): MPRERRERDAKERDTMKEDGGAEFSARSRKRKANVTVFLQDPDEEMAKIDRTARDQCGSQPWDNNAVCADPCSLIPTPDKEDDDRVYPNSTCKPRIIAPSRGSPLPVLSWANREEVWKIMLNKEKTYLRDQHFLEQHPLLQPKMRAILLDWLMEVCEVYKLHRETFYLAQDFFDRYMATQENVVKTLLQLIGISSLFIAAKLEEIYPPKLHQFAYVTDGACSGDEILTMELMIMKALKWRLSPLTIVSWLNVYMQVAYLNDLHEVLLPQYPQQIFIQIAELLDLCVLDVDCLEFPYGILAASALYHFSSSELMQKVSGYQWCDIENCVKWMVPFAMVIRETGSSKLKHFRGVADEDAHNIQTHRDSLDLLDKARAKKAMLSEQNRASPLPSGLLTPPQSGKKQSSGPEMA
Sequence of CDK3/Cyclin E (Homo sapiens) (Q00526 whole entry, looked up): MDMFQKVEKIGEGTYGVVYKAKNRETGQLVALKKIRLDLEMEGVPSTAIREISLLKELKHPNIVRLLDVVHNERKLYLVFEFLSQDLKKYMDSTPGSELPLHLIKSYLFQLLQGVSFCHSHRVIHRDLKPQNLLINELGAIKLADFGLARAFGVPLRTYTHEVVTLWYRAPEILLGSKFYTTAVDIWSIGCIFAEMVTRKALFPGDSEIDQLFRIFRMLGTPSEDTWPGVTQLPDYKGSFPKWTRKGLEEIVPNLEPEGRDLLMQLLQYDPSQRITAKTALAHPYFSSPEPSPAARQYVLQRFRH

| Structure (SMILES) | inhibition [1] [%] | inhibition [2] [%] | inhibition [3] [%] | inhibition [4] [%] | inhibition [5] [%] | inhibition [6] [%] | inhibition [7] [%] | inhibition [8] [%] | inhibition [9] [%] | inhibition [10] [%] | inhibition [11] [%] | inhibition [12] [%] | inhibition [13] [%] | inhibition [14] [%] | inhibition [15] [%] | inhibition [16] [%] | inhibition [17] [%] | inhibition [18] [%] | inhibition [19] [%] | inhibition [20] [%] |
| --- | --- | --- | --- | --- | --- | --- | --- | --- | --- | --- | --- | --- | --- | --- | --- | --- | --- | --- | --- | --- |
| NS(=O)(=O)c1ccc(N/N=C2\C(=O)Nc3ccc(C(=O)NCCCn4ccnc4)cc32)cc1 | 30.4 | 7.1 | 13.3 | 4.07 | 6.71 | 3.95 | 6.05 | 5.08 | 10.8 | 4.43 | 9.42 | 5.52 | 12.9 | 20.5 | 66.7 | 97.4 | 97.9 | 65 | 82.4 | 27.8 |
| NC(=O)c1cc(-c2ccc(F)cc2)cc(-c2ccncc2)c1N | 2.04 | 3.98 | 5.61 | 2.71 | 4.29 | 6.79 | 2.14 | 4.19 | 4.95 | 3.82 | 6.08 | 4.13 | 2.66 | 0.65 | 0.73 | 2.41 | -6.47 | 2.49 | 2.14 | 4.68 |
| CN(C)c1ccc2c(c1)/C(=C/Nc1ccc(S(N)(=O)=O)cc1)C(=O)N2 | 49.7 | 2.84 | 9.92 | 0.44 | 1.25 | 1.06 | 2.88 | 1.12 | 1.57 | 1.13 | 1.27 | 0.48 | 0.92 | 6.23 | 33.9 | 21.8 | 82.6 | 16.3 | 54 | 5.6 |
| COc1cc2ncn(-c3cc(OCc4cccs4)c(C(N)=O)s3)c2cc1OC | 16.7 | 4.25 | 8.81 | 2.91 | 7.11 | 2 | 3.36 | -0.26 | -1.01 | -1.54 | -1.86 | -0.97 | -0.06 | -2.79 | -0.17 | -2.8 | 6.63 | -0.55 | 4.77 | 1.28 |
| CS(=O)(=O)CCNCc1ccc(-c2ccc3ncnc(Nc4ccc(OCc5ccccc5)c(Br)c4)c3c2)o1 | 1.05 | 2.71 | 2.53 | 1.22 | 1 | 1.67 | 0.68 | 0.63 | -0.07 | -0.49 | -0.24 | -0.8 | -2.02 | -4.43 | -2.83 | -2.31 | -1.03 | -1.96 | -0.05 | -2.03 |
| O=C(Nc1n[nH]c2nc(-c3ccco3)ccc12)C1CC1 | 2.8 | 1.99 | -0.53 | 0.63 | -1.49 | 0.06 | 3.38 | 0.09 | 1.22 | -0.26 | 1.22 | -1.28 | 0.46 | -0.24 | 2.61 | 3.24 | 6.79 | -0.16 | 3.89 | 0.19 |
| CCc1ccc(Oc2nccc(-c3c(-c4ccc(F)cc4)ncn3C3CCNCC3)n2)cc1 | 4.95 | 3.27 | 5.22 | 1.61 | 2.6 | 6.84 | 36.5 | 3.65 | 14.8 | 3.26 | 11.5 | 6.23 | 30 | 2.36 | 2.02 | 3.63 | 2.75 | 2.03 | 2.75 | -2.23 |
| O=C1Nc2ccccc2/C1=C/Nc1ccc(-n2cncn2)cc1 | 17.3 | 4.37 | 7.35 | 3.01 | 5.54 | 3.79 | 10.3 | 4.33 | 7.11 | 3.66 | 8.25 | 2.62 | 5.16 | 1.97 | 10.6 | 2.39 | 13.3 | 6.28 | 22.2 | 7.69 |
| CCC(=O)Nc1ccc(C)c(-c2ccc(C(=O)NCC3CC3)cc2)c1 | 2.69 | 3.66 | 3.59 | 1.6 | 1.74 | 2.53 | 3.41 | 2.54 | 3 | 2.3 | 3.16 | 1.58 | 1.61 | 2.88 | 2.38 | 3.84 | 3.06 | 3.5 | 4.47 | -1.57 |
| COc1cc(C)c(N(C)C(=O)CN(C)C)cc1Nc1nc(Nc2cccc(F)c2C(N)=O)c2cc[nH]c2n1 | 3.23 | 3.79 | 16.4 | 1.25 | 4.87 | -0.71 | 6 | -0.75 | 11.3 | -2.38 | 10.4 | -0.15 | 26.6 | -4.66 | -4.18 | -3.41 | 1.23 | -2.41 | -2.88 | -0.03 |
| CN(c1ccc(NC(=O)Nc2c(Cl)cccc2Cl)cc1)c1ccnc(Nc2cccc(CS(C)(=O)=O)c2)n1 | 8.89 | 1.9 | 3.33 | 0.55 | 1.93 | 1.15 | 1.15 | 0.39 | 1.32 | 1.06 | 0.63 | 1.67 | -1.25 | 0.58 | 3.72 | 3.62 | 12.2 | -0.54 | 2.62 | 0.7 |
| CN(C)CCOc1ccc(-c2cc(-c3ccc4c(c3)CCC4=NO)c(-c3ccncc3)o2)cc1 | -0.95 | -0.74 | 0.17 | 0.18 | 1.16 | -1.99 | -1.5 | -1.03 | -0.13 | -0.84 | -0.77 | -0.76 | -0.08 | 0.53 | 1.85 | -0.07 | 0.53 | -0.38 | 0.33 | -2.82 |
| COc1cc(Nc2ncc(-c3ccccc3)o2)cc(OC)c1OC | 13.7 | 0.03 | -0.04 | -1.14 | -1.3 | -0.72 | 1.29 | -1.4 | -0.76 | -1.34 | -0.69 | -0.27 | -0.18 | 0.44 | 6.1 | 0.56 | 9.21 | 0.79 | 6.45 | 0.2 |
